# Data reported in the supplement of paper PMC6555819.
# Legend:
# Experiment in all cases: PBM binding z-score (relative to random genomic background probes); higher = stronger binding; sequences stand for … in GC…GCGATTGACAGCGTAGAATGAAGG
# [1] = tested on: FXR:RXRa (NR concentration 270 nM, RXRa partner concentration 90 nM)
# Summary of the method: (§1)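 Custom Agilent 4×180K protein-binding microarrays carried double-stranded probes, each with a 34-nt variable region. These regions held direct-repeat seeds, single-nucleotide variants, half-site ablations and random human genomic background sequences. Ligand-free nuclear receptor dimers were incubated on the arrays for 1 h, antibodies against each partner (one per run) detected binding, and scanned fluorescence was regression-normalized. Binding z-scores take the random background probes as reference.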
# [2] = tested on: LXRa:RXRa (NR concentration 270 nM, RXRa partner concentration 90 nM)
# Summary of the method: as §1
# [3] = tested on: LXRa homodimer (NR concentration 270 nM)
# Summary of the method: as §1
# [4] = tested on: LXRb:RXRa (NR concentration 270 nM, RXRa partner concentration 90 nM)
# Summary of the method: as §1
# [5] = tested on: LXRb homodimer (NR concentration 270 nM)
# Summary of the method: as §1
# [6] = tested on: PPARa:RXRa (NR concentration 270 nM, RXRa partner concentration 90 nM)
# Summary of the method: as §1
# [7] = tested on: PPARg:RXRa (NR concentration 180 nM, RXRa partner concentration 90 nM)
# Summary of the method: as §1
# [8] = tested on: PPARg:RXRa 270nM:90nM, anti-RXR (NR concentration 270 nM, RXRa partner concentration 90 nM)
# Summary of the method: as §1
# [9] = tested on: PPARg:RXRa 30nM:10nM, anti-RXR (NR concentration 30 nM, RXRa partner concentration 10 nM)
# Summary of the method: as §1
# [10] = tested on: PPARg:RXRa 90nM:30nM, anti-RXR (NR concentration 90 nM, RXRa partner concentration 30 nM)
# Summary of the method: as §1
Sequence,PBM binding z-score [1],PBM binding z-score [2],PBM binding z-score [3],PBM binding z-score [4],PBM binding z-score [5],PBM binding z-score [6],PBM binding z-score [7],PBM binding z-score [8],PBM binding z-score [9],PBM binding z-score [10]
GGAACGAGGGCATTCGAGTGGATAGCATGGCGAT,0.825,0.32,-0.525,-0.0544,-0.833,1.13,0.858,0.594,-0.34,-0.0101
AGAACGAAGGCAATGAGTTGATAGCACGGGTGGC,-0.744,-0.976,-0.545,-0.999,-1.01,-0.613,0.809,-0.61,-0.619,-0.608
ACTTACGGGTGAACGAGGTTATAGCACGCGTATA,0.972,1.28,0.16,1.21,-0.375,2.36,1.73,1.35,0.333,0.745
GCTTGTAGATCAAGGTTCAGAAAGACTAAGCTAA,-0.0392,0.122,0.0153,0.103,-0.768,2.44,4.87,5.28,3.39,5.82
AGTCAAAGTTCAGGACGAGGTAACGTAGAGCACG,4.1,3.8,1.01,2.04,0.385,3.59,4.68,4.62,2.13,3.9
AGTCAAAGTTCACTAGGTAGCGTAAGATTCAGCT,5.23,5.4,3.04,2.9,0.743,4.13,6.27,6.17,2.76,5.22
CCGACTCGGGCAGAAAGGTTACCATACCATCCGG,0.546,0.698,-0.128,0.841,-0.536,1.97,1.41,2.44,0.663,1.76
CCTAGCAGGCCAGGGTCACTCATGCATTTCGCTT,1.41,1.5,-0.432,1.72,-0.832,2.91,0.947,1.24,-0.332,0.442
ATCTCTAGGTAAGACTCATTTCAGTGAAGAACGC,0.503,0.373,0.526,0.488,0.888,-0.0236,0.0953,0.265,0.363,0.295
TGTCAAAGTTCAAAGCTAACGTAAGTATCCACAC,6.52,6.15,3.83,4.14,1.86,5.22,7.92,7.25,4.27,7.06
AGAAGGAGGTTAAGATCAGGGAAACAGAATACAT,1.65,1.79,0.422,2.19,1.11,2.82,1.84,1.67,0.855,1.19
TCTTGTAGATCGACAGGAGGTTAAGAAAGATCGA,-0.239,0.869,-0.338,0.656,-0.423,0.999,-0.276,1.14,2.24,1.55
TAACCAAGGTGAGCTGAGGTCGTTGATCCAACTC,2.66,1.63,-0.195,0.348,-0.934,1.81,0.206,0.531,-0.0525,0.137
ATCGAAAGGTCGTGGTGAGTATAGAGAAAGGGAA,5.04,4.49,0.646,3.78,1.75,5.5,4.16,4.2,1.54,3.12
GCTAGTTGGTCAGTAAAACGTCACACACCGGTCG,-0.277,-0.464,-0.383,-0.473,-0.195,-0.343,0.524,-0.186,-0.445,-0.286
CAAGACAGGTGAAAGGTAACTCAGTCTGGTACGC,1.04,1.14,-0.209,0.929,0.289,3.73,5.4,5.94,4.14,6.08
CTCGAAAGGTCGGTGGAGGTGAGTATACGGATAA,2.34,1.77,-0.129,1.41,-0.0636,2.82,0.577,1.22,0.0571,0.88
GTACCAAGGTGAATACGTCGTTGATGAGTAGGCG,0.119,-0.0604,-0.411,-0.17,-0.867,0.781,0.854,0.362,0.117,0.456
TCTCGTAGGACACGAAGGTCAGAGCTTTCCAGAG,0.999,0.907,0.334,1.08,-0.838,1.85,0.478,1.91,2.61,2.45
ACTAGCAGGCAAAGTTTGGGTCACTCAAACAAAG,0.0773,0.185,-0.475,0.807,-0.762,1.33,-0.0441,0.288,-0.32,0.224
TAATATAGGTAAAGGTGAAAGTCGAACGATATGA,1.14,1.33,0.478,1.55,0.351,4.23,6.52,6.14,4.8,6.35
GATACAGGGTCAAGGCTAGAGTACGCGTATTGAT,6.01,4.13,0.107,3.78,0.158,5.61,5.73,5.61,2.19,4.21
TTTCAAAGTTCAAAGGTAACGTAAGTATCCACAC,7.1,6.88,6.41,4.86,2.71,5.69,6,6.43,3.39,5.49
CCTACTGGGCCAAAGGTAATTGATTCCAATGCTC,-0.451,-0.199,-0.379,-0.0867,-0.845,3.66,8.76,7.99,6.87,8.72

Sequence,PBM binding z-score [1],PBM binding z-score [2],PBM binding z-score [3],PBM binding z-score [4],PBM binding z-score [5],PBM binding z-score [6],PBM binding z-score [7],PBM binding z-score [8],PBM binding z-score [9],PBM binding z-score [10]
CGTCCAAGGTCAGAGAGGTCAGTGAGTGCCGAGT,6.29,5.06,3.37,4.79,0.412,5.19,3.71,4.4,0.893,2.59
TCTAGTTGGTCACAGAGGTCACACACGACGGGTA,4.73,4.98,3.92,4.46,1.51,4.84,4.45,5.18,4.12,5.26
ATCTCTAGGTAAGACTCAGTGCAGTGAAGAACGC,0.188,0.383,0.212,-0.0859,0.687,-0.163,-0.0807,0.0157,0.104,-0.0649
GCTCGGAGGACAAGGTCAGAGGTTTGTCCGTAGA,1.77,1.52,-0.501,1.28,-0.78,2.39,1.75,2.59,0.214,2.08
TCACCAAGGTGAGCTGAGGTCGTTGATCCAACTC,1.24,0.999,-0.747,0.743,-1.63,1.6,0.00194,1.01,0.915,0.958
CAAACTAGGTCACTGGAAGGTCAAAGTCCGCATG,5.47,5.41,4.68,4.88,1.36,5.88,9.17,7.25,5.53,7.22
GGAACGAGGGCAAAGTTGATAGCCTCTGTCGACG,1.19,0.817,-0.461,0.459,-0.828,3.93,6.54,7.37,5.66,7.65
GCTTACGGGTCAAAGGTTATAGAATGAATAGAAT,7.46,6.03,0.9,5.71,0.667,7,11.4,9.46,10.1,10.7
CCTAGCAAGCCAGGGTCACTCAAGCATTTCGCTT,2.31,1.92,-0.142,2.16,-1.12,3.13,0.169,1.09,-0.503,0.224
CAAACTAGGTCACAGAGGTCAAAGTCCGTGCGTA,7.61,6.66,7.31,6.24,2.21,6.66,10.2,8.58,6.84,8.64
CCTACCGGGCCAAAGGTCATTGATTCCAATGCTC,4.82,5.29,3.7,4.97,0.797,5.89,9.76,9.09,7.65,9.83
TCGTGTAGGTTAGGGGCATTCAGAATGGCGTCGA,1.04,0.994,0.245,1.63,0.909,1.6,0.371,1.78,2.01,2.06
ATCTCTATGTAAAGTTCAGTGAAAGATCGATAGA,0.881,1.72,1.66,1.17,0.525,1.87,2.59,3.76,2.03,3.82
CGTCCAAGGTCAGAGAGGTCAGTGGATGCCGAGT,6.14,5.17,3.43,4.38,0.285,4.94,3.46,4.26,1.09,2.58
CCAGACAGGTCAAAGGTAACTCAGTCTGGTACGC,6.4,4.97,0.903,4.17,0.453,5.83,7.89,7.43,6.13,8.02
ACAGACAGGTGAGTGAAAGTAACTCAGCTGGACG,0.0251,0.239,-0.514,-0.461,-0.641,-0.0542,0.742,-0.29,-0.67,-0.542
TCATATAGGTAAAGGTGAAGGTCGAACGATATGA,1.28,1.29,-0.098,1.57,0.0286,3.41,4.01,4.29,4.42,4.54
CGTCCAAGGTCATAGGAGCTCAGTGAAGACAGAT,7.5,5.19,0.569,3.82,0.584,5.64,4.69,5.04,1.57,3.6
TCTAGTTGGTCACGGATGTCACACACGACGGGTA,0.669,0.373,0.422,0.666,0.393,1.18,1.32,2.25,3.22,2.84
CGAACTAGGTCAAGGACCGTGAATCTCCGCACGC,3.28,2.1,-0.026,1.26,-0.781,4.64,7.76,6.89,4.37,6.74
ATCTCTAGGTAAGCCTCAGTTCAGTGAAGAACGC,0.31,0.658,0.468,0.438,0.861,0.35,-0.00624,0.396,-0.0235,0.487
AGTCAACGTTCATCTAGGTAACGTAAGATATGCT,-0.27,-0.156,-0.154,-0.204,-0.325,0.365,0.767,0.288,0.292,0.234
CCTATTGGTTGACCATAAGGGCAACCGAAGCTCG,0.484,-0.0111,-0.255,0.153,-0.527,0.421,0.215,0.235,-0.263,-0.214
TCTATTAGTGGAAGGGCAACCGACGAGTCCGTTT,0.67,0.688,0.218,0.807,0.57,0.716,0.0931,1.91,3.26,2.56
